Bioassay records deposited in PubChem BioAssay by National Center for Advancing Translational Sciences (NCATS).
ASM inhibitor – blocks human secretory acid sphingomyelinase; P17405; placental ASM, HMU-PC fluorogenic substrate, 60 min; Potency, µM (doses to about 57.5 µM), without a hit: at the top dose activity change, negative = inhibition, most hits filed as inhibitors; 340,000 compounds, 0.006% hits; AID 504937; note: potency is the fitted concentration of half-maximal effect
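HMU-PC0 cleavage (9 uM final) by human placental ASM, 60 min at 37 °C following 10 min compound exposure at RT; stopped at pH 10, fluorescence Ex 386/Em 447 nm.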
uPA surface inh – inhibitors of cell surface uPA generation. cell surface uPA generation assay, qHTS. Potency, µM (doses to about 38.3 µM), for the others: top-dose activity change, negative = inhibition, hits mostly inhibitors. 330,000 compounds, 0.31% hits. AID 540303; active = well fitted inhibition curve with a large enough effect; inconclusive = small, poorly fitted or top-dose-only effect; inactive = no such curve, though single readings can be large or run the other way; tested in mouse RAW 264.7 cells; note: potency is the fitted concentration of half-maximal effect; % is set by controls: 0 for no effect and ±100 for the full control effect; nearly all actives have a fitted effect of over 55% in size
KCNH2 WT inh – blocks the wildtype human KCNH2 potassium channel; AID 720551; 340,000 compounds, 0.37% hits; U2OS, BacMam KCNH2, thallium flux FluxOr; hits give low values; activity change, % at 1.84 µM;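 active = maximum activity change below -70%; inconclusive = maximum activity change between -70% and -50%; inactive = maximum activity change above -50%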; note: % is set by controls: 0 for no effect and ±100 for the full control effect
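U2OS cells transduced with wild-type KCNH2 virus are loaded with FluxOr dye for 45 min, and thallium flux is measured in kinetic reads before and after stimulation buffer. Rate constants are normalized to DMSO controls.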
Mm-Cpn inhibitor – blocks the Methanococcus maripaludis chaperonin Mm-Cpn | purified Mm-Cpn ATPase, ADP Transcreener TR-FRET | Potency, µM (titrated, usually from 76.9 µM), for the others: at the highest dose activity, negative = inhibition, actives largely listed as inhibitors | 330,000 compounds, 0.031% hits | AID 504842; note: potency is the fitted concentration of half-maximal effect; % is set by controls: 0 for no effect and ±100 for the full control effect; nearly all actives have a fitted effect of over 80% in size
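ATPase read-out: TR-FRET ADP immunoassay (anti-ADP Eu cryptate vs ADP-d2), ex 320 nm, em 590/665 nm; signal drops as ADP forms. Enzyme 25 nM, ATP 10 uM, 30 min at 37°C after 10 min compound preincubation.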
p53 reactivator – mutant p53 re-activation in reporter cells; H1299 p53-A138V BP100-luciferase reporter, luminescence, 24 h; Potency, µM (series often up to 92.2 µM), without a hit: top-dose activity change, positive = activation, usual class: activators; 320,000 compounds, 0.063% hits; AID 504706; note: potency is the fitted concentration of half-maximal effect; % of control where 0% means no effect; nearly all actives have a fitted effect of over 45% in size
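p53-null H1299 cells stably carrying temperature-sensitive p53-A138V and a BP100-luciferase reporter were pinned with compounds (4-point, 1:5 series) and held 24 hrs at 37 deg C. Luminescence was read 10 min after detection reagent.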
KCNH2 3.1 inh – inhibitors of human KCNH2 3.1 potassium channel isoform | 340,000 compounds, 0.95% hits | U2OS KCNH2 3.1, thallium flux FluxOr; hits give low values | activity change, % (tested at about 1.8 µM) | AID 720553;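 active = maximum activity change below -70%; inconclusive = maximum activity change from -70% to -50%; inactive = maximum activity change above -50%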;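 note: thallium influx rate constant from kinetic fluorescence after stimulation buffer; % is set by controls: 0 for no effect and ±100 for the full control effect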
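Normalized rate constant (relative to positive and negative DMSO controls) derived from a 2 min kinetic fluorescence read after stimulation; U2OS cells expressing the 3.1 isoform via virus at 1.77 x 10^8 /mL.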
Active calls of the source: *; i = inactive; ? = inconclusive; nt = no result given; [ ] = another dose, or the depositor's remark. An excerpt weighted towards active compounds, which were near 1.4% of everything screened. Unless noted, calls come from the whole dose curve; as a rule, active = well fitted curve in the direction sought with a large enough effect; inconclusive = small, poorly fitted or top-dose-only effect, or another doubt; inactive = no such curve, though single readings can be large; an effect the other way counts as inactive or inconclusive.

SMILES	ASM inhibitor	uPA surface inh	KCNH2 WT inh	Mm-Cpn inhibitor	p53 reactivator	KCNH2 3.1 inh
O=C1N(Cc2cccc(Cl)c2)C[C@@H]2C[C@@H](c3cccn3-c3nccs3)N3CCC[C@@]123	2%	-3%	13	2%	4%	-86*
COc1ccc([C@]23Cc4cc(OC)c(OC)cc4C(O2)c2c(c4ccccc4oc2=O)O3)cc1	nt	nt	nt	0%[15.4 µM]	nt	nt
NC(=O)c1ncn([C@@H]2O[C@H](CNCc3c(OCc4ccccc4F)ccc4ccccc34)[C@@H](O)[C@H]2O)n1	17%	-10%	2	nt	nt	2
CCCCn1cnc2c(SCc3cccc(F)c3)nc(N)nc21	-2%	2%	13	nt	nt	-1
CCN(CC(=O)Nc1ccc(OC)cc1)C(=O)Cc1ccc(OC)c(S(=O)(=O)N2CCOCC2)c1	6%	2%	-10	2%	-3%	3
c1ccc(C[C@H]2CN=C(Nc3ccccc3)N2CCCC2CCCC2)cc1	-2%	-8%	-93*	1%	nt	-96*
O=C(c1ccc(F)cc1)C1CCN(Cc2cn[nH]c2-c2ccc(F)cc2)CC1	3%	-2%	-22	0%	-2%	-80*
CCN(C(=O)CSc1nnc(COc2cccc(C)c2)o1)c1nc(C)cs1	-5%	-1%	-6	1%	4%	-13
O=C(COC(=O)c1ccccc1Nc1ccccc1)c1ccccc1	6%	10%	-269*	-1%	25%	6
O=C(O)CC(Cc1ccc(Cl)cc1)C(=O)Nc1cc(Cl)ccc1Cl (stereo not given)	-3%	3%	0	4%	4%	-7
Cc1nnc(NC(=O)c2cccc(S(=O)(=O)N3CCN(C)CC3)c2)s1	2%	-1%	-4	?	0%	-5
C#CCOCCOCCOCCNc1nc(N2CCN(C(=O)CCCCCCCCCCNC(=O)Cn3cc(CCCCCN)nn3)CC2)nc(N2CCN(C(=O)CCCCCCCCCCNC(=O)Cn3cc(CCCCCN)nn3)CC2)n1	-3%	-13%	-2	1%	-1%	0
COc1ccc(C(=O)NC2CCCCCC2)cc1S(=O)(=O)N1CCCC1	5%	0%	0	-4%	-2%	-19
COc1cccc(NC(=O)c2ccnc(N3CCC(C(=O)NCc4ccccc4OC)CC3)c2)c1	328%	0%	-1	0%	?	-109*
CCOCCCN(C)C1CCN(C(=O)c2oc3ccccc3c2NC(=O)c2cccc([N+](=O)[O-])c2)CC1	-2%	-2%	-79*	1%	5%	-107*
CC(=O)c1cccc(N(C(=O)c2ccco2)C(C(=O)NC2CCCC2)c2ccncc2)c1 (stereo not given)	23%	-4%	-115*	-5%	10%	-9
Cc1cccc(C2c3[nH]c4ccccc4c3CCN2Cc2cccn2-c2ncccn2)c1 (stereo not given)	10%	1%	?	-9%	5%	?
c1cc(CNc2ccc3c(c2)OCCO3)ccn1	3%	-4%	-1	-3%	25µM*	nt
Cc1ccccc1NC(=O)Cc1nc(COC(=O)c2ccc(S(C)(=O)=O)c([N+](=O)[O-])c2)cs1	-9%	?	-23	-3%	-34%	6
CCOc1ccc(CN2CCN(Cc3[nH]c4ccc(OC)cc4c3C)CC2CCO)cc1 (stereo not given)	3%	2%	-73*	-4%	0%	-107*
O=C(Nc1ccccc1SCC1CSc2nc3ccccc3c(=O)n21)c1ccccc1 (stereo not given)	4%	-5%	1	3%	4%	-15
Cc1ccnc(NS(=O)(=O)c2ccc(NC(=O)c3ccc(Cl)cc3[N+](=O)[O-])cc2)n1	1%	10%	-10	3%	?	-134*
Cc1cnc2c(c1)C(=O)c1ccccc1-2	3%	4%	1	0%	9%	-111*
CC(C)C[C@H](NC(=O)c1nc[nH]c1C(=O)NCC(=O)OC(C)(C)C)C(=O)OCc1ccccc1	-10%	-29%	-6	-1%	0%	-18
Cn1nccc1NC(=O)Nc1ccc(Cl)cc1	5%	-8%	-9	-2%	3%	-86*
SMILES	ASM inhibitor	uPA surface inh	KCNH2 WT inh	Mm-Cpn inhibitor	p53 reactivator	KCNH2 3.1 inh
C/C(=C\c1ccc2c(c1)OCO2)C1Nc2cccc3cccc(c23)N1	-2%	-13%	nt	0%	-8%	nt
CCC1Nc2ncnc(N3CCN(c4ccccc4)CC3)c2N(Cc2ccc(Br)cc2)C1=O (stereo not given)	2%	-12%	6	-5%	-4%	-88*
CC(C)C(=O)Nc1ccc(C(=O)NNC(=O)CCc2ccccc2)cc1	-2%	13%	-17	-2%	3%	-76*
C=CCNC(=O)CN1C(=O)CSc2ccc(S(=O)(=O)N3CCOCC3)cc21	nt	nt	5	nt	nt	12
CCN1C(=O)[C@H]2[C@@H](c3ccc(-c4ccc5c(c4)OCO5)c(OC)c3)N[C@@](Cc3ccccc3)(C(=O)OC)[C@H]2C1=O	1%	-11%	6	-16%	-1%	-111*
Cc1ccc(S(=O)(=O)N2Cc3ccccc3CC2C(N)=O)cc1 (stereo not given)	nt	nt	26	nt	nt	7
C[C@@H](CN1CCC(Cc2ccccc2)CC1)[C@@H](O)c1ccc(O)cc1	1%	-13%	37	-1%	2%	-217*
c1csc(-c2nnc(NC3CCCCC3)c3ccccc23)c1	21%	-4%	20	-6%	20%	3
Cc1ccc(Nc2c(-c3ccccn3)nc3ccc(C)cn23)cc1	1%	6.3µM*	-3	-2%	?	-11
O=C(CO/N=C/c1ccc(OC(F)F)cc1)NCc1cccs1	-4%	7%	-16	1%	-8%	-80*
COc1ccc(CCNC(=O)c2coc(=O)c(Br)c2)cc1	152%	?	-17	-7%	-16%	0
Cc1ccc(-c2cc(C(=O)N3CCN(c4ncccn4)CC3)c3ccccc3n2)cc1	-8%	-12%	-7	-4%	18%	-71*
O=C(Cn1c(=O)oc2cc(S(=O)(=O)N3CCCCC3)ccc21)N1CCCCC1	-1%	6%	-22	1%	6%	-106*
COc1ccc(C2C=C(C)Nc3nc4ccccc4n32)cc1 (stereo not given)	72%	4%	-7	0%	5%	0
Cc1sc2ncnc(N3CCCCC3)c2c1C	0%	nt	6	-2%	-4%	-8
O=C(/C=C/c1ccccc1Cl)Nc1cccc(O)c1	-4%	4.5µM*	4	3%	?	0
Cc1c(C(=O)N/N=C/c2ccc(Cl)cc2)[nH]c2ccc(Cl)cc12	-8%	0.35µM*	3	0%	-4%	-4
O=C(NCCc1nc2ccccc2[nH]1)/C(=C/c1ccc2c(c1)OCO2)NC(=O)c1ccc(Cl)cc1Cl	-10%	-1%	-165*	-1%	-1%	-107*
N#Cc1cc([N+](=O)[O-])ccc1NC(=O)COC(=O)C1CCC(=O)N1 (stereo not given)	-3%	-3%	15	-2%	0%	-18
